Compounds without any hit were thinned out: in the full panel of roughly 83,000, 20% have a hit.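 Compound tested at a single concentration for 48 hours in 96-well plates; a percent growth value below 10 was scored as active.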 A number with no mark means an inactive call. The source made the active and inactive calls.
system: NCI/ADR-RES ovarian; experiment: NCI-60 one-dose screen, 48 h (100 = growth as untreated, 0 = no growth, -100 = all killed); settings: 10 µM unless noted
Method: Growth inhibition of the NCI/ADR-RES human […] tumor cell line is measured as a screen for anti-cancer activity. Cells are grown in 96 well plates and exposed to the test compound for 48 hours. Compounds are tested at a single concentration, which is 10^-5 M for most compounds. The reported endpoint is percent growth (GI% or GIPRCNT), where numbers from 0 - 100% represent growth inhibition, and numbers from -100% - 0 represent cell death. For example, a value of 40 represents 60% growth inhibition. A value of 0 means no net growth occurred over the course of the experiment. A value of -40 indicates 40% of cells at the beginning of the experiment died by the end of the experiment. A value of -100 means all cells are dead at the end of the experiment.
NCI-60 Human Tumor Cell Lines Screen was performed using the standard one-dose NCI protocol, which is described in more detail at https://dtp.cancer.gov/discovery_development/nci-60/default.htm.
Compounds with GIPRCNT values below 10 were considered active. Activity score was based on GIPRCNT using the following formula: […]
Score is 0 for GIPRCNT values of 100 or above, 50 for GIPRCNT values of 0, and 100 for GIPRCNT values of -100.

| SMILES | growth |
| --- | --- |
| COC(=O)N[C@@H](C)CNc1nccc(-c2cn(C(C)C)nc2-c2cc(Cl)cc(NS(C)(=O)=O)c2F)n1 | 96.8% |
| CCN(CC)CCOc1ccc(/C(=C(\C)c2ccc(Cl)cc2)c2ccc(Cl)cc2)cc1 | 81.5% |
| CC(=O)c1cnc2ccc(-c3cc(Cl)c(O)c(Cl)c3)nc2c1NC1CCC(CN(C)C)CC1 (stereo not given) | -13.7% [2.5 µM] (active) |
| COC(=O)[C@H](Cc1ccc(O)cc1)NC(=O)[C@@H](OC)[C@@H]1Cc2cc3cc(OC4CC(OC5CC(O)C(O)C(C)O5)C(O)C(C)O4)c(C)c(O)c3c(O)c2C(=O)[C@H]1OC1CC(OC2CC(OC3CC(C)(O)C(O)C(C)O3)C(O)C(C)O2)C(O)C(C)O1 (stereo not given in full) | 85.6% |
| COc1cc2ncnc(Nc3cccc(Cl)c3F)c2cc1OC(=O)N1CCN(C)C[C@H]1C | 64.3% |
| O=C(Nc1ccc(C(=O)Nc2ccc(C3=NCCCN3)cc2)cc1)Nc1ccc(C2=NCCCN2)cc1 | 86.5% |
| N#Cc1c(NC(=O)c2ccco2)[n+]([O-])c2cc(F)c(F)cc2[n+]1[O-] | 112% |
| Nc1nc(=S)c2ncn(C3OC(COC(=O)c4ccc(Cl)cc4)C(OC(=O)c4ccc(Cl)cc4)C3OC(=O)c3ccc(Cl)cc3)c2[nH]1 (stereo not given) | 103% |
| C[C@@]1(C(=O)Nc2ccc(F)nc2)CCCN1c1nc(Nc2cc(C3CC3)[nH]n2)c2cccn2n1 | 32% |
| CCn1c(-c2nonc2N)nc2c(C#CC(C)(C)O)ncc(OC[C@H]3CCCNC3)c21 | 95.6% |
| CC(=O)Nc1cccc(-n2c(=O)n(C3CC3)c(=O)c3c(Nc4ccc(I)cc4F)n(C)c(=O)c(C)c32)c1 | 46.6% |
| COc1cc2cc(NCc3ccc(Cl)cc3)nc(C)c2cc1OC | 33.6% |
| Cn1ccnc1C(=O)/C=C/c1ccc(CC(=O)Nc2ccc(S(F)(F)(F)(F)F)cc2)cc1 | 7.59% (active) |
| CC(=O)C1=C(C)NC(SCc2nnc(-c3ccc(C)cc3)o2)=NC1c1ccc(F)cc1 (stereo not given) | 98.2% |
| CS(=O)(=O)CCNCc1ccc(-c2ccc3ncnc(Nc4ccc(OCc5cccc(F)c5)c(Cl)c4)c3c2)o1 | 8.75% (active) |
| O=C(NO)c1ccc(Cn2c(=O)n(CCc3ccccc3)c(=O)c3ccccc32)cc1 | 57.5% |
| O=C(Nc1ccc(N=Nc2ccccc2)cc1)c1cccc2ccccc12 | 49.3% |
| CC[C@H](CO)Nc1nc(NCc2ccccc2)c2ncn(C(C)C)c2n1 | 71.4% |
| COCCN1CCN(Cc2ccc(-c3n[nH]c4c3C(=O)c3c(NC(=O)NN5CCOCC5)cccc3-4)cc2)CC1 | 5% (active) |
| CCc1nc2cc(/C=C/C(=O)NO)ccc2c(=O)n1CCc1ccc(F)cc1 | 4.25% (active) |

| SMILES | growth |
| --- | --- |
| CCCCCc1ccc(C)cc1OC(=O)CCl | 111% |
| CO[C@H]1C[C@@H]2CC[C@@H](C)[C@@](O)(O2)C(=O)C(=O)N2CCCC[C@H]2C(=O)O[C@H]([C@H](C)C[C@@H]2CC[C@@H](OCCO)[C@H](OC)C2)CC(=O)[C@H](C)/C=C(\C)[C@@H](O)[C@H](OC)C(=O)[C@H](C)C[C@H](C)\C=C/C=C/C=C/1C | 57.7% |
| Nc1c(Cl)cccc1[N+](=O)[O-] | 102% |
| CC(=Nc1ccccc1)C1=C(O)C(Cc2ccc(O)cc2)NC1=O (stereo not given) | -13.4% (active) |
| CCN(CC)CCCC(C)Nc1cc(-c2ccc(C(F)(F)F)cc2)c(C#N)c2nc3ccccc3n12 (stereo not given) | 32.2% |
| Cc1cccc(Cl)c1NC(=O)c1cnc(Nc2cc(N3CCOCC3)cc(S(C)(=O)=O)c2)s1 | 64.4% |
| Cn1cc(-c2cnn3c(N)c(Br)c([C@@H]4CCCNC4)nc23)cn1 | 51.5% |
| O=C(Cc1ccc(/C=C/C(=O)c2ncc[nH]2)cc1)Nc1ccc(S(F)(F)(F)(F)F)cc1 | 97.2% |
| COc1ccc(-c2nocc2-c2cc(OC)c(OC)c(OC)c2)cc1 | -19.5% (active) |
| C=CC(=O)Nc1cc2c(Nc3ccc(F)c(Cl)c3)ncnc2cc1C#CC(C)(C)N1CCN(C)CC1 | -52.2% (active) |
| CN1CCN(c2nc(NCCNc3ccnc4cc(Cl)ccc34)c3ccccc3n2)CC1 | 85.5% |
| Cc1nn(-c2nc3ccccc3[nH]2)c2c1C(c1ccc(OCc3ccc(F)cc3)cc1)CC(=O)N2 (stereo not given) | 65.9% |
| O=C(c1c(F)ccc(NS(=O)(=O)N2CC[C@@H](F)C2)c1F)c1c[nH]c2ncc(-c3cnc(C4CC4)nc3)cc12 | 102% |
| COC(=O)[C@@H](OC)[C@@H]1Cc2cc3cc(OC4CC(OC5CC(O)C(O)C(C)O5)C(O)C(C)O4)c(C)c(O)c3c(O)c2C(=O)[C@H]1OC1CC(OC2CC(OC3CC(C)(O)C(O)C(C)O3)C(O)C(C)O2)C(O)C(C)O1 (stereo not given in full) | 42.7% |
| COc1ccc(-c2cc3c(oc2=O)-c2ccccc2OC3OC(C)=O)cc1 (stereo not given) | 93.8% |
| Nc1cc2c(cc1Br)-c1c(C(=O)O)cccc1C2O (stereo not given) | 118% |
| CCN1CCN(c2nc(C)cc(N(CCCNc3ccnc4cc(Cl)ccc34)Cc3ccc4c(c3)OCO4)n2)CC1 | 30.2% |
| CSc1nc2ncnc(SC)c2[nH]1 | 108% |
| COc1ccc(C(=O)c2cc(OC)c(OC)c(OC)c2)cc1/C=C/C(=O)c1ccc(F)cc1 | 31.1% |
| C=C1C(=O)O[C@H]2[C@H]1CC/C(CNC(=O)c1cc3cc(OC)ccc3[nH]1)=C\CC[C@@]1(C)O[C@@H]21 | 54.3% |
